# Results reported in PubChem BioAssay.
# Calls of active or inactive are those of the source. How the calls were made is not given here.
# Experiment: inhibitors of hydroxyurea-induced Chk1 phosphorylation, primary screen, imaging, HeLa, phospho-Chk1 nuclear intensity (AID 1187); further: test concentration not given here
# Conditions: hydroxyurea-induced phospho-Chk1 immunofluorescence imaging, higher = more signal
row,SMILES,z-score
1,COC(=O)[C@@]1(Cc2ccccc2)[C@H]2c3cc(C(=O)N(C)C)n(Cc4nc5ccccc5[nH]4)c3C[C@H]2CN1C(=O)c1ccccc1,0.0294 (inactive)
2,CC(C)C(=C=CC[C@H](O)c1cccc(OCCO)c1)C[C@H](O)c1ccccn1,0.321 (inactive)
3,COc1ccc(CCNC(=O)[C@@H]2c3ccccc3C(=O)N(C(C)C)[C@H]2c2ccc(CO)cc2)cc1,-0.238 (inactive)
4,COCCOC(=O)N1C(=O)[C@@]2(c3cc(C#CCNC(N)=O)ccc31)[C@H](C(=O)Nc1nc3ccccc3s1)[C@H]1C(=O)O[C@H](c3ccccc3)[C@H](c3ccccc3)N1[C@@H]2c1ccc(O)cc1,-0.0749 (inactive)
5,O=C(c1ccccc1)N1Cc2ccccc2C[C@@]2(N=C(c3ccc(OCCCO)cc3)O[C@H]2c2ccccc2)C1=O,0.098 (inactive)
6,CC(=O)NCCCC[C@@H]1NC(=O)[C@H]2C[C@@H](C(=O)NCCCCCN)[C@@H](c3ccc(O)cc3)N2C1=O,-0.163 (inactive)
7,COc1ccc(NN2C(C(O)c3ccc(F)cc3)C=CC3C(=O)N(C4CCCCC4)C(=O)C32)cc1 (stereo unspecified),0.0539 (inactive)
8,C=C(COC)C(=O)CC[C@@H](OC(=O)c1ccccc1-c1ccccc1C(=O)O)c1ccccc1OCCO,0.888 (inactive)
9,COc1ccc(C(O)C2C=CC3C(=O)N(C)C(=O)C3N2Nc2ccccc2)cc1 (stereo unspecified),-0.0307 (inactive)
10,C=CCOC(=O)[C@H]1[C@@H]2C(=O)O[C@@H](c3ccccc3)[C@@H](c3ccccc3)N2[C@@H](c2ccc(OCCOC(=O)[C@H]3C[C@H]4C(=O)NCC(=O)N4[C@H]3c3ccc(O)cc3)cc2)[C@]12C(=O)Nc1ccccc12,0.182 (inactive)
11,CN1C2C=C(c3ccc(CO)cc3)C(C3C(=O)N(C(N)=O)C(=O)C32)C1C1CC1 (stereo unspecified),0.169 (inactive)
12,C=CCNC(=O)[C@H]1[C@@H]2C(=O)O[C@@H](c3ccccc3)[C@@H](c3ccccc3)N2[C@@H](c2ccc(OCCO)cc2)[C@]12C(=O)Nc1ccc(C#Cc3ccc(OC)cc3)cc12,0.202 (inactive)
13,O=C(N1CCOCC1)[C@]1(CCS(=O)(=O)c2ccccc2)N=C(c2ccc(OCCCO)cc2)O[C@@H]1c1ccccc1,0.0352 (inactive)
14,Cc1c(NC(=O)/C(C#N)=C/C=C/c2ccc([N+](=O)[O-])cc2)c(=O)n(-c2ccccc2)n1C,0.501 (inactive)
15,COC(=O)C(CC#Cc1ccc2c(c1)[C@]1(C(=O)N2)[C@H](c2ccccc2OCCO)N2[C@H](c3ccccc3)[C@H](c3ccccc3)OC(=O)[C@H]2[C@@H]1C(=O)N1CCN(c2ncccn2)CC1)C(=O)OC,-0.581 (inactive)
16,C[C@]1(C(=O)NC2CC2)c2ccccc2C(=O)N(Cc2cc(F)cc(C(F)(F)F)c2)[C@H]1c1ccc(CO)cc1,0.529 (inactive)
17,[N-]=[N+]=NCc1ccccc1C[C@@]1(C(N)=O)N=C(c2ccc(OCCCO)cc2)O[C@@H]1c1ccccc1N=[N+]=[N-],1.02 (inactive)
18,C=C(COC)C(=O)CC[C@H](OC(C)=O)c1ccc(CO)o1,-0.842 (inactive)

row,SMILES,z-score
1,CCCCC=C[C@@H](NC(=O)C(C)(C)C)c1ccccc1,-0.124 (inactive)
2,O=C1NC(=O)C2C1C=CC(C(O)C(c1ccccc1)c1ccccc1)N2Nc1ccccn1 (stereo unspecified),-0.319 (inactive)
3,CCOC(=O)C[C@H]1[C@H](OC(=O)c2ccc(-c3ccccc3)cc2)[C@@H](NC(=O)C2CCCCC2)c2cc(OCCCO)ccc2N1C(=O)Cc1ccc(OC)cc1,0.295 (inactive)
4,C=CCOC(=O)[C@H]1[C@@H]2C(=O)O[C@@H](c3ccccc3)[C@@H](c3ccccc3)N2[C@@H](c2ccc(OCCOC(=O)[C@H]3C[C@H]4C(=O)NCC(=O)N4[C@H]3c3cccc(OCCO)c3)cc2)[C@]12C(=O)Nc1ccc(I)cc12,-1.12 (inactive)
5,CC1CC/C=C\[C@H]2OC34C=CCN(C(C)C)C(=O)[C@H]3N(C(C)CO)C(=O)[C@@H]4C2C(=O)O1 (stereo partly specified),-0.249 (inactive)
6,COCCOC(=O)N1C(=O)[C@@]2(c3cc(C#CCNC(N)=O)ccc31)[C@H](C(N)=O)[C@H]1C(=O)O[C@H](c3ccccc3)[C@H](c3ccccc3)N1[C@@H]2c1ccc(O)cc1,0.888 (inactive)
7,[N-]=[N+]=NCc1ccccc1[C@H]1OC(c2ccc(OCCCO)cc2)=N[C@@]1(Cc1ccccc1N=[N+]=[N-])C(=O)O,0.194 (inactive)
8,COc1cccc(C)c1NC(=O)O[C@H]1[C@H](OC(=O)Nc2ccc3c(c2)OCO3)[C@H](OC(=O)Nc2ccc3c(c2)OCO3)[C@@H](OC)O[C@@H]1CO,-1.29 (inactive)
9,CN(C)CCCC[C@@H]1NC(=O)[C@H]2C[C@@H](C(=O)NCCCCCCNC(=O)CS)[C@@H](c3cccc(OCCO)c3)N2C1=O,0.68 (inactive)
10,CCCC[C@@H](O)C1=C(C)Cn2c(=O)n(-c3ccccc3)c(=O)n2[C@H]1CO,-0.621 (inactive)
11,C=CCN1C(=O)[C@]2(O[C@H](CCO)[C@@H]([Si](C)(C)c3ccc(OC)cc3)[C@@H]2C)c2cc(N3C(=O)c4ccccc4Oc4ccccc43)ccc21,-1.5 (inactive)
12,COC(=O)[C@@]1(Cc2ccc(F)cc2)[C@H]2c3cc(C(=O)N4CCCC4)n(C[C@H](O)CO)c3C[C@H]2CN1C(=O)c1ccccc1,0.439 (inactive)
13,CN1C(=O)C2C(C1=O)C1C=C(CCCO)C2C(C2CC2)N1C (stereo unspecified),0.162 (inactive)
14,C=CCOC(=O)[C@H]1[C@@H]2C(=O)O[C@@H](c3ccccc3)[C@@H](c3ccccc3)N2[C@@H](c2ccc(OCCOC(=O)[C@@H]3C[C@@H]4C(=O)N[C@@H](Cc5ccccc5)C(=O)N4[C@@H]3c3ccc(O)cc3)cc2)[C@]12C(=O)Nc1ccc(I)cc12,-0.152 (inactive)
15,[N-]=[N+]=Nc1ccccc1C[C@@]1(C(=O)NCC(O)CO)N=C(c2ccc(OCCCO)cc2)O[C@@H]1c1ccccc1N=[N+]=[N-] (stereo partly specified),0.263 (inactive)
16,COc1ccc(CCNC(=O)[C@@]2(C)c3ccccc3C(=O)N(Cc3ccc(OC(F)(F)F)cc3)[C@H]2c2ccc(CO)cc2)cc1,-0.102 (inactive)
17,CCOC(=O)C1=CC[C@@H](c2ccccc2)N(S(=O)(=O)c2ccc(C)cc2)[C@@H]1C#N,-2.5 (inactive)
18,[N-]=[N+]=NCc1ccccc1[C@H]1OC(c2ccc(OCCCO)cc2)=N[C@@]1(Cc1ccccc1N=[N+]=[N-])C(=O)N1CCOCC1,0.0967 (inactive)
